Compound activity: PubChem BioAssay, National Center for Advancing Translational Sciences (NCATS)
RORgamma inh = ROR gamma (mouse) transcription inhibition. 310,000 tested, 5.4% active. AID 2551. Drosophila S2 Gal4-RORgamma UAS-luciferase reporter, 20 h. Potency, µM (top dose mostly 53.6 µM), without a hit: at the highest dose activity change, negative = inhibition, usual class: inhibitors; also: % is scaled to controls: 0 for no effect and ±100 for the full control effect; nearly all actives have a fitted effect of over 60% in size
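In this cell-based reporter format, copper sulfate (700 uM final) drives Gal4–ROR gamma fusion expression from a metallothionein promoter in Drosophila Schneider cells; compounds preincubated 1 hr, reporter read after 20 hr at ambient temperature.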
HEK293 tox = cytotoxicity counter-screen for GLP-1 receptor inverse agonists; HEK293 cAMP-luciferase reporter cells, luminescence, 24 h; Potency, µM (series often up to 38.3 µM), for the others: at the highest dose activity change, negative = inhibition, hits mostly inhibitors; 410,000 tested, 0.13% active; AID 624418;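 also: loss of luciferase light is scored as toxicity; % is scaled to controls: 0 for no effect and ±100 for the full control effect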
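MLSMR compounds, 24 hr on cells at 37 deg C/5% CO2; luminescence after luciferase reagent (12 min RT). Inhibition counted as the undesired cytotoxic outcome.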
VP16 counter = inhibits Gal4-VP16 luciferase reporter, ROR gamma counter-screen; Potency, µM (top dose mostly 53.6 µM), inactives show at the top dose activity, negative = inhibition, most hits filed as inhibitors; Drosophila S2 Gal4-VP16 UAS-luciferase, luminescence, 20 h; 310,000 tested, 3.5% active; AID 2546;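 also: Gal4-VP16 expression switched on by copper sulfate through the metallothionein promoter; % is scaled to controls: 0 for no effect and ±100 for the full control effect; nearly all actives have a fitted effect of over 50% in size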
GLP1R inv ag = inverse agonists of human GLP-1 receptor; P43220; HEK293 GLP-1R CRE-luciferase, luminescence, 24 h; GLP-1R form is constitutively active; Potency, µM (top dose mostly 38.3 µM), for the others: top-dose activity change, negative = inhibition, hits mostly inhibitors; 410,000 tested, 1.6% active; AID 624417; also: % is scaled to controls: 0 for no effect and ±100 for the full control effect; nearly all actives have a fitted effect of over 55% in size
Target sequence (P43220 whole entry, looked up): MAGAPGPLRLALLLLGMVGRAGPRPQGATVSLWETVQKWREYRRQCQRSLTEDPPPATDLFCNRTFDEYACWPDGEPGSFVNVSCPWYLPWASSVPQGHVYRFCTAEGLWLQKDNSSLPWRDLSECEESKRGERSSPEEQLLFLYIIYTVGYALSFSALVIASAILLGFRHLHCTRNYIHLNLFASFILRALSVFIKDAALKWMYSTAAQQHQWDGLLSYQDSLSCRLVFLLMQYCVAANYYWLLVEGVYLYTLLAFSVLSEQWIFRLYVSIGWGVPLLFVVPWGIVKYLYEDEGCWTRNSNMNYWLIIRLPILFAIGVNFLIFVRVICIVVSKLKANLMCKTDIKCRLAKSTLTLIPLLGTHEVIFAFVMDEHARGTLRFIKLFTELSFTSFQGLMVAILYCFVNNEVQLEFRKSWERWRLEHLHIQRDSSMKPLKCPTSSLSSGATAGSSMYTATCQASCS
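HEK293 cells stably co-expressing a cAMP-responsive luciferase reporter and constitutively active GLP-1R were seeded, incubated 12 h, then exposed to compounds for 24 h at 37 C. Luminescence was read 12 min after detection reagent; inverse agonists lower signal.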
GLP1R ag = agonists of human GLP-1 receptor; P43220; HEK293 GLP-1R CRE-luciferase, luminescence, 4-6 h; cells express a hypersensitive GLP-1R form; 380,000 tested, 0.007% active; Potency, µM (series often up to 45.6 µM), inactives show top-dose activation, actives largely listed as activators; AID 624172; also: % of control where 0% means no effect
* marks the source's active call; other numbers are inactive results; ? = inconclusive; · = no result given; ! = not confirmed by another sample; [ ] = remark or other dose. Rows were chosen to be rich in hits. Some 5.9% of all compounds tested hit in one or more screens of this group. Calls follow the shape of the dose curve; as a rule, active = well fitted curve in the direction sought with a large enough effect; inconclusive = small, poorly fitted or top-dose-only effect, or another doubt; inactive = no such curve, though single readings can be large; an effect the other way counts as inactive or inconclusive. Potency is read from the fitted curve at half-maximal effect.

SMILES | RORgamma inh | HEK293 tox | VP16 counter | GLP1R inv ag | GLP1R ag
Cc1cccc(N(Cc2cc(=O)[nH]c3ccccc23)C(=O)CCl)c1 | 18µM* | -17% | ? | 2.5µM* | -10%
CC(=O)c1ccc(N2CCc3ccccc3C2)c([N+](=O)[O-])c1 | ? | -19% | -1% | 3.2µM* | -2%
O[C@@H]1COC2[C@@H](O)CO[C@@H]21 (stereo partly drawn) | -11% | · | -2% | · | ·
CCOc1cc(C(=O)Nc2ccc(-c3nc4ccccc4s3)cc2Cl)cc(OCC)c1OCC | · | 2% | · | -6% | ·
COc1cc(CNCCO)ccc1OCCc1ccccc1 | -43% | 3% | ? | 1µM* | -3%
COc1cc2c(cc1OC)C(C1C(=O)CC(C)(C)CC1=O)N(C(=O)CCl)CC2 (stereo not drawn) | -4% | 6% | 1% | 16% | 2%
Oc1ccc2ccccc2c1C=NCc1cn2ccsc2n1 | ? | -12% | 13µM* | 0% | 3%
O=C(O)CC1NC(=S)N(Cc2ccccc2)C1=O (stereo not drawn) | · | ? | · | 7.9µM* | -3%
CC[C@H](C)[C@H](NC(=O)[C@H](Cc1ccc(O)cc1)NC(=O)[C@@H]1CCCN1C(=O)[C@@H](N)CCCN=C(N)N)C(=O)N[C@@H](CC(C)C)C(=O)O | -2% | · | -4% | · | ·
CN(C)c1ccc(/C=N/n2c(C3CCCCC3)n[nH]c2=S)cc1 | 2.5µM* | 0% | 6.3µM* | ? | 25%
C[C@H](NC(=O)c1nc[nH]c1C(=O)NCc1ccccc1)C(=O)OC(C)(C)C | -37% | -43% | -3% | -3% | 2%
COc1ccc(NC(=O)Cn2c(=O)n(Cc3ccccc3Cl)c(=O)c3cc(OC)c(OC)cc32)cc1OC | · | -5% | · | -4% | 0%
NC(N)=NCCC[C@H](NC(=O)CC1(CC(=O)N2CCN(C3c4ccccc4NC(=O)c4ccccc43)CC2)CCCC1)C(=O)NCCn1c(=O)n(-c2ccccc2)n(-c2ccccc2)c1=O (stereo partly drawn) | -12% | · | 2% | · | ·
O=C(NC(=S)Nc1ccccc1N1CCOCC1)c1ccco1 | 14µM* | 3% | 14µM* | -24% | 7%
COc1ccc(-c2cc(C)no2)cc1S(=O)(=O)N1CCN(c2ccccc2F)CC1 | -28% | 8% | -3% | 10µM*! | 8%
Cc1ccccc1Nc1ccc([N+](=O)[O-])cn1 | -2% | -8% | 10% | -42% | 9%
CCc1ccc(-n2c(=O)c3c4c(sc3n(Cc3cc(=O)n5c(C)cccc5n3)c2=O)CCC4)cc1 | · | 1% | · | -12% | -1%
Cc1cc(C)cc(Oc2nc(-c3ccccc3)cc(C)c2S(C)(=O)=O)c1 | 9% | -10% | 9% | 4.5µM* | 3%
CCC(C(=O)NCc1ccco1)N(C(=O)CNS(=O)(=O)c1ccccc1)C1CCCCC1 (stereo not drawn) | 21% | -30% | 12% | 11% | -4%
CC1CCCCN1c1ncnc(N)c1[N+](=O)[O-] (stereo not drawn) | -31% | -13% | -14% | ? | 0%
O=C(NNc1nc2c(F)cccc2s1)C1=COCCO1 | 11µM* | 0%[0.307 µM] | -28% | 8%[0.307 µM] | -26%
CC1CCN(c2nc(/C=C/c3ccccc3)nc3ccccc23)CC1 | 16µM* | ? | ? | ? | 15%
COc1ccc(NS(=O)(=O)c2ccc(O)c(C(=O)OCC(=O)NC(C)C3CC4CCC3C4)c2)cc1 (stereo not drawn) | ? | 0%[7.66 µM] | -4% | 14%[7.66 µM] | -3%
CCOC(=O)N1CCC(N(CCN(C)C)C(=S)Nc2cc(Cl)cc(Cl)c2)CC1 | 10µM* | 3% | ? | 3% | -1%
CCOc1ccccc1N(CC)C(=O)Cn1ncc2c1-c1ccccc1OC2 | · | 3% | · | ? | ·
SMILES | RORgamma inh | HEK293 tox | VP16 counter | GLP1R inv ag | GLP1R ag
O=C(CCCN1C(=O)/C(=C/c2cccc(Br)c2)SC1=S)Nc1ccccn1 | ? | -12% | -2%[0.365 µM] | 0% | -14%
Cc1ccccc1NC(=O)Cn1cc(S(=O)(=O)N2CCCC2)c(S(=O)(=O)N2CCCC2)c1 | · | -14% | · | 6% | ·
C[C@@H](C[N+](C)(C)C)OC(N)=O | 36%[16.9 µM] | · | -7%[17 µM] | · | ·
Cc1ccc(Nc2cc(C(=O)NCc3cccs3)c3ccccc3n2)c(C)c1 | · | -10% | · | 2µM* | ·
CCc1ccc(/C=N/NC(=O)c2cc(C3CC3)nc3ccc(Br)cc23)s1 | 2.2µM* | ? | 1.6µM* | ? | 10%
CCCCCCCCCCCCCC[N+](C)(C)C | ? | · | ? | · | -1%
CCCn1c(SCC(=O)NC2CCCC2)nnc1-c1ccccn1 | 1% | 3% | -11% | 11% | 10%
CCC(=O)OCCNc1cc(Sc2nccn2C)c2nonc2c1[N+](=O)[O-] | 4.5µM* | -15% | 4µM* | 8% | -25%
CC(=O)c1c(N2CCN(C)CC2)[nH]c(-c2ccccc2)nc1=S | 10µM* | ? | -20% | ? | 7%
COc1ccc(-c2nn(-c3ccccc3)cc2/C=N/n2cnnc2)cc1OC | 7% | -3% | 2% | 26% | 13%
COc1ccc(C(=O)Nn2c(SCC(=O)NCc3ccco3)nc3ccccc3c2=O)cc1 | 10µM* | -12% | 8.9µM* | ? | -10%
COc1ccccc1N1CCN(C(=O)CSc2nc3ccccc3nc2N2CCCCC2)CC1 | -23% | 1% | 4% | 5µM* | 6%
Cc1ccccc1CNC(=O)CN1CCSc2ccccc21 | · | 0% | · | -26% | 0%
Cc1nc2cnc(Nc3ccccc3)nc2n(CCc2ccccc2)c1=O | 11% | · | -8% | · | ·
CCc1ccc2[nH]c(O)c(N=Nc3nc(-c4ccccc4)cs3)c2c1 | 13µM* | -3% | ? | -21% | -35%
COc1cc(/C(C)=N\NC(N)=S)cc(OC)c1OC | 5.6µM* | ? | ? | -12% | 13%
O=C(NC(NC1CCS(=O)(=O)C1)C(=O)c1cccs1)c1ccccc1 (stereo not drawn) | 1% | -15% | 6% | 3% | -3%
Cc1ccc(NCc2n[nH]c(=S)n2-c2cccc(Cl)c2)cc1 | 7.9µM* | -2% | -28% | -3% | 3%
COc1ccc(Cl)cc1Nc1nc(-c2sc(NC(=O)C(C)(C)C)nc2C)cs1 | ? | 13% | 7.1µM* | ? | -1%
CS(=O)(=O)N(CCc1ccccc1)CC(=O)N1CCN(Cc2ccc3c(c2)OCO3)CC1 | 35% | -16% | ? | 0% | 0%
COc1cc(CNC(=O)C2CCCCN2S(=O)(=O)c2ccc(F)cc2)cc(OC)c1OC (stereo not drawn) | · | -2% | · | -12% | ·
Cn1nnc(NC(=S)NC(=O)c2cc(Cl)ccc2Cl)n1 | 0.79µM* | -2% | 2µM* | ? | -1%
Cc1cccc(C=Nc2ccc3c4c(cccc24)CC3)c1O | -38% | 9% | -4% | 0% | 9%
CCc1ccccc1NC(=S)N=Nc1c(O)n(C)c2ccc(S(=O)(=O)N3CCOCC3)cc12 | 1.1µM* | ? | 4.5µM* | ? | 8%
